# Results taken from the supplement of paper PMC8728848.
# The sample as a whole holds a higher share of the strongest signals than the screen did.
# B1: TES70 (Toxocara canis), Q9XYV5 (protein)
# chain: MISVVLVAIALQISGSYAGACNSINDCGLFETCVNNMCVPDNMGCPMPCQAGQVCVPPNCVAAPAPQPVTTTTAAATTTTSARGRCNANAQCGAFEVCVNGMCQPNNAGCNPPCAANQVCVAPNCVPAPIPPPAQSTTTAPATTRAPPSCPPSWSPFSGHCYYVAVGSFLFNQASDWCTQTNSRPVWFDQSNVGTFGAELYFINVLAASRGVQTYWLGLNRQFGQWVWTNGSPLIFSNWRGSEPDGCCGGNVTCALVNYANPFGQWDDAGCGNIWRNPQGFICKKPLA
# B2: F17bG (Escherichia coli), Q47200 (protein)
# chain: MTNFYKVFLAVFILVCCNISHAVVSFIGSTENDVGPSQGSYSSTHAMDNLPFVYNTGYNIGYQNANVWRIGGGFCVGLDGKVDLPVVGSLDGQSIYGLTEEVGLLIWMGDTNYSRGTAMSGNSWENVFSGWCVGNYLSTQGLSVHVRPVILKRNSSAQYSVQKTSIGSIRMRPYNGSSAGSVQTTVNFSLNPFTLNDTVTSCRLLTPSAVNVSLAAISAGQLPSSGDEVVAGTTSLKLQCDAGVTVWATLTDATTPSNRSDILTLTGASTATGVGLRIYKNTDSTPLKFGPDSPVKGNENQWQLSTGTETSPSVRLYVKYVNTGEGINPGTVNGISTFTFSYQ
# B3: RSVL (Crotalus atrox), P21963 (protein)
# chain: NNCPLDWLPMNGLCYKIFNQLKTWEDAEMFCRKYKPGCHLASFHRYGESLEIAEYISDYHKGQENVWIGLRDKKKDFSWEWTDRSCTDYLTWDKNQPDHYQNKEFCVELVSLTGYRLWNDQVCESKDAFLCQCKF
# Columns and labels:
# Test in all cases: glycan array binding signal (z-score within array); higher = stronger binding
# Conditions in all cases: glycan notation: IUPAC condensed, linker removed
# [1] = target: Fuc(a1-2)[Gal(a1-3)]Gal
# Method in brief: (§1)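 The Consortium for Functional Glycomics database supplied 3228 glycan arrays, of which those lacking an available protein sequence were dropped. The binding signal, a within-array Z-score, was averaged across arrays of the same protein sequence and across linkers. Negative scores can be read as non-binding.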
# [2] = target: Fuc(a1-3)GlcNAc
# Method in brief: as §1
# [3] = target: Gal(b1-3)[Neu5Ac(a2-6)]GalNAc
# Method in brief: as §1
# [4] = target: Gal(b1-4)GlcNAc(b1-6)GalNAc
# Method in brief: as §1
# [5] = target: Glc(b1-4)Glc
# Method in brief: as §1
# [6] = target: GlcNAc(b1-4)[GlcNAc(b1-6)]GalNAc
# Method in brief: as §1
# [7] = target: Man(a1-2)Man(a1-6)[Man(a1-3)]Man(a1-6)[Man(a1-2)Man(a1-2)Man(a1-3)]Man(b1-4)GlcNAc(b1-4)GlcNAc
# Method in brief: as §1
# [8] = target: Neu5Ac(a2-3)Gal(b1-3)GalNAc
# Method in brief: as §1
# [9] = target: Neu5Ac(a2-3)Gal(b1-3)[Neu5Ac(a2-6)]GalNAc
# Method in brief: as §1
# [10] = target: Neu5Ac(a2-6)Gal(b1-4)GlcNAc
# Method in brief: as §1
# [11] = target: Neu5Ac(a2-8)Neu5Ac(a2-3)Gal(b1-4)Glc
# Method in brief: as §1
# [12] = target: Neu5Ac9Ac(a2-6)Gal(b1-4)GlcNAc
# Method in brief: as §1
# [13] = target: Fuc(a1-2)[Gal(a1-4)]Gal(b1-4)GlcNAc
# Method in brief: as §1
# [14] = target: Fuc(a1-2)[GalNAc(a1-3)]Gal(b1-3)GlcNAc
# Method in brief: as §1
# [15] = target: Fuc(a1-3)[Gal(b1-4)]GlcNAc(b1-4)Gal(b1-4)[Fuc(a1-3)]GlcNAc(b1-4)Gal(b1-4)[Fuc(a1-3)]GlcNAc
# Method in brief: as §1
# [16] = target: Gal(a1-3)Gal(b1-4)Glc
# Method in brief: as §1
# [17] = target: Gal(a1-4)Gal(b1-4)GlcNAc
# Method in brief: as §1
# [18] = target: Gal(b1-3)[Fuc(a1-4)]GlcNAc
# Method in brief: as §1
# [19] = target: Gal(b1-3)[GlcNAc(b1-6)]GalNAc
# Method in brief: as §1
# [20] = target: GalNAc(b1-3)GalNAc
# Method in brief: as §1
# [21] = target: GalNAc(b1-4)GlcNAc
# Method in brief: as §1
# [22] = target: GlcNAc(b1-3)Gal
# Method in brief: as §1
# [23] = target: GlcNAc(b1-3)GalNAc
# Method in brief: as §1
# [24] = target: GlcNAc(b1-3)[GlcNAc(b1-6)]Gal(b1-4)GlcNAc
# Method in brief: as §1
# [25] = target: Neu5Ac(a2-3)Gal(b1-4)Glc
# Method in brief: as §1
# [26] = target: Neu5Ac(a2-3)Gal(b1-4)GlcNAc(b1-3)Gal(b1-4)GlcNAc
# Method in brief: as §1
# [27] = target: Neu5Ac(a2-3)Gal(b1-4)GlcNAc(b1-3)Gal(b1-4)[Fuc(a1-3)]GlcNAc
# Method in brief: as §1
# [28] = target: Neu5Ac(b1-6)GalNAc
# Method in brief: as §1
# [29] = target: Fuc(a1-2)GlcNAc
# Method in brief: as §1
# [30] = target: Fuc(a1-2)[GalNAc(a1-3)]Gal(b1-4)Glc
# Method in brief: as §1
# [31] = target: Gal(a1-3)[Gal(a1-4)]Gal(b1-4)GlcNAc
# Method in brief: as §1
# [32] = target: Gal(b1-3)[Neu5Ac(b2-6)]GalNAc
# Method in brief: as §1
# [33] = target: Gal(b1-4)GlcNAc
# Method in brief: as §1
# [34] = target: Gal(b1-4)GlcNAc(b1-2)Man(a1-3)[Gal(b1-4)GlcNAc(b1-2)Man(a1-6)]Man(b1-4)GlcNAc(b1-4)GlcNAc
# Method in brief: as §1
# [35] = target: Gal(b1-4)GlcNAc(b1-3)Gal(b1-4)GlcNAc(b1-3)Gal(b1-4)GlcNAc
# Method in brief: as §1
# [36] = target: Gal(b1-4)GlcNAc(b1-3)GalNAc
# Method in brief: as §1
# [37] = target: Gal(b1-4)GlcNAc(b1-3)[Gal(b1-4)GlcNAc(b1-6)]GalNAc
# Method in brief: as §1
# [38] = target: Gal(b1-4)GlcNAc(b1-6)[Gal(b1-3)]GalNAc
# Method in brief: as §1
# [39] = target: GalNAc(a1-3)GalNAc
# Method in brief: as §1
# [40] = target: GalNAc(b1-3)Gal(a1-4)Gal(b1-4)GlcNAc
# Method in brief: as §1
# [41] = target: Glc(b1-6)Glc
# Method in brief: as §1
# [42] = target: GlcNAc(b1-3)Gal(b1-4)GlcNAc
# Method in brief: as §1
# [43] = target: GlcNAc(b1-4)GlcNAc(b1-4)GlcNAc(b1-4)GlcNAc(b1-4)GlcNAc(b1-4)GlcNAc
# Method in brief: as §1
# [44] = target: GlcNAc(b1-6)GalNAc
# Method in brief: as §1
# [45] = target: Man(a1-2)Man(a1-2)Man(a1-3)Man
# Method in brief: as §1
# [46] = target: Neu5Ac(a2-3)Gal(b1-4)[Fuc(a1-3)]GlcNAc6S
# Method in brief: as §1
# [47] = target: Neu5Ac(a2-3)GalNAc
# Method in brief: as §1
# [48] = target: Neu5Ac(a2-3)GalNAc(b1-4)GlcNAc
# Method in brief: as §1
# [49] = target: Neu5Ac(a2-8)Neu5Ac(a2-8)Neu5Ac(a2-3)[GalNAc(b1-4)]Gal(b1-4)Glc
# Method in brief: as §1
# [50] = target: Neu5Gc(a2-3)Gal(b1-4)Glc
# Method in brief: as §1
# [51] = target: Neu5Gc(a2-6)GalNAc
# Method in brief: as §1
binder,measurement,setting,value
B1,glycan array binding signal (z-score),[1],-0.052
same,glycan array binding signal (z-score),[2],-0.169
same,glycan array binding signal (z-score),[3],0.002
same,glycan array binding signal (z-score),[4],0.229
same,glycan array binding signal (z-score),[5],-0.156
same,glycan array binding signal (z-score),[6],0.013
same,glycan array binding signal (z-score),[7],-0.137
same,glycan array binding signal (z-score),[8],0.672
same,glycan array binding signal (z-score),[9],-0.065
same,glycan array binding signal (z-score),[10],6.41
same,glycan array binding signal (z-score),[11],-0.14
same,glycan array binding signal (z-score),[12],-0.172
B2,glycan array binding signal (z-score),[1],-0.551
same,glycan array binding signal (z-score),[13],-0.657
same,glycan array binding signal (z-score),[14],-0.567
same,glycan array binding signal (z-score),[15],-0.507
same,glycan array binding signal (z-score),[16],-0.565
same,glycan array binding signal (z-score),[17],-0.527
same,glycan array binding signal (z-score),[18],-0.578
same,glycan array binding signal (z-score),[19],1.08
same,glycan array binding signal (z-score),[20],4.47
same,glycan array binding signal (z-score),[21],-0.391
same,glycan array binding signal (z-score),[22],4.21
same,glycan array binding signal (z-score),[23],3.86
same,glycan array binding signal (z-score),[24],5.83
same,glycan array binding signal (z-score),[25],-0.498
same,glycan array binding signal (z-score),[26],0.462
same,glycan array binding signal (z-score),[27],0.05
same,glycan array binding signal (z-score),[28],-0.298
B3,glycan array binding signal (z-score),[29],-0.364
same,glycan array binding signal (z-score),[30],1.84
same,glycan array binding signal (z-score),[31],5.83
same,glycan array binding signal (z-score),[32],0.952
same,glycan array binding signal (z-score),[33],0.686
same,glycan array binding signal (z-score),[34],1.49
same,glycan array binding signal (z-score),[35],-0.23
same,glycan array binding signal (z-score),[36],-0.171
same,glycan array binding signal (z-score),[37],5.41
same,glycan array binding signal (z-score),[38],5.05
same,glycan array binding signal (z-score),[39],4.76
same,glycan array binding signal (z-score),[40],0.559
same,glycan array binding signal (z-score),[41],-0.364
same,glycan array binding signal (z-score),[42],-0.369
same,glycan array binding signal (z-score),[43],-0.369
same,glycan array binding signal (z-score),[44],1.02
same,glycan array binding signal (z-score),[45],-0.367
same,glycan array binding signal (z-score),[26],-0.365
same,glycan array binding signal (z-score),[46],-0.345
same,glycan array binding signal (z-score),[47],-0.367
same,glycan array binding signal (z-score),[48],-0.342
same,glycan array binding signal (z-score),[49],-0.362
same,glycan array binding signal (z-score),[50],-0.365
same,glycan array binding signal (z-score),[51],-0.366
